This is an account of results in the supplement of paper PMC6555819.

For the assay, the system named is VDR:RXRa (NR concentration 270 nM, RXRa partner concentration 90 nM). In words: PBM binding z-score (relative to random genomic background probes); higher = stronger binding; sequences stand for … in GC…GCGATTGACAGCGTAGAATGAAGG
The procedure:
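Protein-binding microarray (Agilent 4x180K custom design, double-stranded 60-nt probes: 5' GC cap, 34-nt variable region, 24-nt constant primer region; full probe sequence given). Purified or IVT nuclear receptor:RXRα heterodimers (3:1 NR:RXRα, mostly 270:90 nM) or homodimers were incubated for 1 h in PBS with 2% milk and no ligand, then detected with Alexa488 antibodies. Fluorescence from o1-orientation probes (~5 replicates averaged) was converted to z-scores against 500 random hg19 background probes. Variable regions are seed direct-repeat (DR0–DR5) sites, all their single-nucleotide variants and half-site ablations.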
The sequence TCTTGTTGATCAGCAGGTTAAGAAAGCTGGCCAA came in with a PBM binding z-score of 0.36.
With CCTGCTAGGTCAATGGTCAGCTACAGCAGCTCGC the figure was 0.991; with ATAACGAGGGCACGCTGAGTTGATAGCAGAGTAG, 2.27.
For ATTCAAAGTTCACTAGGTAACGTAAGATTCAGCT the value was 3.43; for ATCGAAAGGTCGAGGTCAGTATAGAGAAAGGGAA, 4.49.
For the sequence CAAACTAGGTCCAGAGGTCAAAGTCCGCTTCCCG, the PBM binding z-score worked out at 5.14.
Turning to GCTAGTTGGACAGTAAAAGGTCACACACCGGTCG, the PBM binding z-score was 3.84.
With ACTCGGAGGCCAAAGGTCAGAGCTACGCCAGTGA the figure was 3.11; with CCTAGCAGGCCAGGGTCACTCACGCATTTCGCTT, 2.3.
For TCTTGTAGATCATCAGGTTAAGAAAGCTGGCCAA the value was 0.814; for GCTCGGAGGAAAAGGTCAGAGCTTTGTCCGTAGA, 2.14.
With TCATATAGGTAAAAGGTGACAGTCGGTGTGGTAA the figure was 1.35; with GCTAATAGTTGAAAGGGCAACCGAATGATTCTCG, 0.767.
Sequence CGAACTAGGTCATTGACAGGACACTGAATAGTAA registered a PBM binding z-score of 2.52.
The sequence GCTACTAGGTCAGGTTGGTCAGCTAACGGGTACG gave a PBM binding z-score of 0.914.
With TCTTGTAGATCAACTGGAGGTTAAGAAAGATCGA, the PBM binding z-score was determined as 0.589.
With GATACAGGGTCAAGGCCAGAGTCCGCGTATTGAT, the PBM binding z-score was 4.32.
With TCATATAGGTAAACGTGAAAGTCGAACGATATGA the figure was 0.503.
As for TCAAATAGGTAATACAGGTGAAAGTCGGCATCTA, the PBM binding z-score stood at 1.28.
For TCTTGTAGCTCAAGCAGGTTAAGAAAGCCTGAGT the value was -0.0447; for CGAACTAGGTCATCCAGGACAGTGTATACATTGA, 4.57.
For GTACCAGGGTGAATAGGTCGTTGATGAGTAGGCG the value was 1.
For ATATGTAGGTTAGCTGGGGTCATTCTGACTAGGC the value was 6.29; for CATACAGGGTCACCTAGGCCAGAGTAGGGACGGC, 5.14; for TCTTGTAGATCAAGCAGGTGAAGAAAGCCTGAGT, 0.0815.
For GCAGGCAGGTGAAACGCAGGTAACTCAGGGTGGC, the PBM binding z-score worked out at 0.85.
For the sequence CGTCCAAGGTCAGACAGGTCAGTGAATGCCGAGT, the PBM binding z-score worked out at 5.82.
Turning to AGAACGAGGGCCATGAGTTGATAGCACGGGTGGC, the PBM binding z-score stood at 0.196.
For GCGGCTGGGGCAAAGCAGGTTACCATAAGGTTGG the value was 0.192; for GCTGTTAGGTCAACTGATGGTCAGCTAAAGCTCG, 2.01.
For CCGATTGGGGCAAGGTTACCATAACGCACAGCCA the value was 0.0829.
With AATACAGGGTCATCGCAGGCCAGAGTACGCACAG the figure was 5.31; with TCTATTAGTTGATTATGGCAACCGAAACAGCGGA, 1.08.
The sequence GCTGCTAGGTCAAGTGATGGTCAGCTAAAGCTCG showed a PBM binding z-score of 1.63.
For CCAACTAGGTCAAGGACAGTGAATCTCCGCACGC the value was 1.16; for AGAATCAGGTTATACGTAGATCAGGGAAGAAAGT, 0.368.
Turning to GGAACGAGGGCATTCGAGTTGACAGCATGGCGAT, the PBM binding z-score was found to be 3.41.
ACTATTAGTTGAGACTAGGGCAACCGATAGGTTG came in with a PBM binding z-score of -0.386.
For CCGACTGGGGCAGTAAGGTTACCATACCATCCGG the value was 0.907; for GTAACGAGGGCAAGTTGATAGCAGAGTTTGATGG, 1.09.
